Screens (PubChem BioAssay)
A selection: hits, their analogues and other compounds. The true share with any hit is near 2.1%.
Abeta yeast res: restores growth of yeast expressing A-beta42 peptide. yeast expressing A-beta42, growth rescue, OD600, 48 h; response scale: 0% DMSO, 100% iron-clioquinol control. Potency, µM (series often up to 46.1 µM), most hits filed as activators. 410,000 compounds, 0.063% hits. AID 1347071; also: nearly all actives have a fitted effect of over 55% in size
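Yeast A-beta toxicity model in growth medium with pinned compounds, 48 h at 30 C; growth read as absorbance at 600 nm. Normalized to FeCl3/clioquinol equimolar mix (positive) and DMSO (negative).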
aSyn yeast inh: alpha-synuclein toxicity inhibition in yeast; AID 652106; 370,000 compounds, 0.14% hits; Potency, µM (series often up to 46.1 µM), for inactives: top-dose growth rescue (activation), usual class: activators; Yeast expressing alpha-synuclein, growth rescue, BacTiter-Glo, 24 h; also: % of control where 0% means no effect; nearly all actives have a fitted effect of over 65% in size
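Screening used galactose-induced yeast with toxic alpha-synuclein levels, exposed to compound for 24 hr at 30 deg C. Cell growth, read with BacTiter-Glo luminescence, gave the measured signal.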
TDP-43 yeast inh: inhibitors of TDP-43 toxicity in yeast; TDP-43 expressing yeast growth rescue, BacTiter-Glo, 24 h; Potency, µM (doses to about 46.1 µM), for the others: at the top dose growth rescue (activation), most hits filed as activators; 410,000 compounds, 1.8% hits; also: % of control where 0% means no effect; nearly all actives have a fitted effect of over 50% in size
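Growth rescue of TDP-43-toxic yeast measured as ATP luminescence (BacTiter-Glo). Cells grown to mid-log in raffinose, induced in galactose at OD600=0.02, exposed to compound 24 hr at 30 deg C.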
FUS yeast rescue: rescues growth of FUS-expressing yeast. 390,000 compounds, 0.24% hits. S. cerevisiae FUS-expressing, growth rescue, OD600, 24 h. Potency, µM (top dose mostly 76.6 µM), usual class: activators;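 also: plate controls were DMSO vehicle for no effect and reference control for full effect; nearly all actives have a fitted effect of over 55% in size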
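Quantitative HTS measuring growth restoration of FUS-toxic yeast. Galactose-induced cells (OD 0.005) were exposed 24hr at 30C to compounds at several concentrations, then absorbance at 600 nm was recorded.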
* hit, by the source's call; i = inactive; u = inconclusive; x = no result given. Calls follow the shape of the dose curve; as a rule, active = well fitted curve in the direction sought with a large enough effect; inconclusive = small, poorly fitted or top-dose-only effect, or another doubt; inactive = no such curve, though single readings can be large; an effect the other way counts as inactive or inconclusive. Potency is read from the fitted curve at half-maximal effect.

SMILES	Abeta yeast res	aSyn yeast inh	TDP-43 yeast inh	FUS yeast rescue
CC(=O)c1ccc(NCCCN2CCC(C(O)(c3ccccc3)c3ccccc3)CC2)cc1	x	x	x	i
CCN(C(=O)COC(=O)c1c2c(nc3ccccc13)/C(=C/c1ccccc1)CC(C)C2)C1CCS(=O)(=O)C1 (configuration not stated)	i	12.9%	14.1µM*	x
O=C1C(=Cc2ccco2)C(=O)c2ccccc21	i	13.1%	22.4µM*	x
O=C(Nc1ccc(Cl)cc1)c1sccc1-n1cccc1	i	2.1%	u	i
C/C(Cl)=C\Cn1c(O)c(N=NC(N)=S)c2ccccc21	i	13.6%	17.8µM*	i
Cc1ccc(/C=C/C(=O)N2CC(C)CC(C)C2)o1 (configuration not stated)	i	7.7%	25.1µM*	i
Cc1cccc(CN2CCC(CNC(=O)c3c(C)oc4ncnc(N5CCCCC5)c34)CC2)c1	i	x	12.8%	i
COc1ccc(-n2ncc3c2CC(C)(C)CC3NC(=O)c2oc(C)cc2C)cc1 (configuration not stated)	i	1.8%	-2.5%	i
O=S(=O)(Oc1ccc(C(=S)N2CCOCC2)cc1)c1ccc(Cl)cc1	i	2.9%	17.8µM*	i
O=C(c1ccc(O)cc1)c1ccc(Cl)cc1	i	10.3%	11.2µM*	i
CCOC(=O)CNC(=O)C1CCCc2c1[nH]c1ccc(Cl)cc21 (configuration not stated)	u	9.0%	12.6µM*	i
O=C(CSc1nccn(-c2cccc(F)c2)c1=O)Nc1ccc(Cl)cc1F	i	-77.6%	17.8µM*	i
COc1ccc(N2CCN(C(=O)Cn3ncc4c3-c3cc(C)ccc3OC4)CC2)cc1	i	x	6.4%	i
C[C@@H]1CN([C@@H](C)CO)C(=O)Cc2cc(NC(=O)Nc3ccc(C(F)(F)F)cc3)ccc2O[C@@H]1CN(C)S(=O)(=O)c1ccc(Cl)cc1	i	1.7%	3.7%	17.8µM*
Cc1ccc(NC(=O)CSCC(=O)N(C)CCOc2ccc(Cl)cc2)cc1	i	9.0%	u	i
COc1cc(NC(=O)c2cccs2)c(C(=O)OCC(=O)c2cc(C)n(-c3ccccc3)c2C)cc1OC	i	-1.3%	-10.8%	i
O=C(O)c1cc(N2C(=O)CCC2=O)ccc1Cl	i	1.0%	17.2%	i
COc1cccc(NC(=O)CN(C)C(=O)c2cccc(S(=O)(=O)N3c4ccccc4CC3C)c2)c1 (configuration not stated)	i	3.5%	20.2%	22.4µM*
O=C(NCc1ccccc1)C1Nc2ccc(OC(F)(F)F)cc2C2C=CCC12 (configuration not stated)	u	1.4%	22.4µM*	i
COc1ccc(NC(=O)CCS(=O)(=O)c2ccccc2Cl)cc1S(=O)(=O)Nc1ccc(Cl)cc1	i	-3.0%	-2.0%	31.6µM*
COc1ccc([C@H]2CC(=O)C=C(c3cccc(Cl)c3O)C2)cc1OC	i	4.9%	17.8µM*	i
O=C(CCCSc1nnc(Nc2ccccc2F)s1)N1CCOCC1	i	-6.8%	-16.1%	i
CC1(C)CC(=O)C(N=Nc2cc(Cl)c(Cl)c(Cl)c2)=C(O)C1	i	6.1%	7.5%	i
O=S1(=O)N=C(N2CCN(Cc3ccc4c(c3)OCO4)CC2)c2ccccc21	i	-0.1%	-14.5%	i
CCN1C(=O)c2cccc3cccc1c23	i	-3.4%	-2.5%	i
SMILES	Abeta yeast res	aSyn yeast inh	TDP-43 yeast inh	FUS yeast rescue
O=C(c1ccoc1)N1CCN(c2cc(-c3ccncc3)nc3cc(-c4cccc(Cl)c4)nn23)CC1	i	-2.8%	u	i
COc1ccccc1C(=O)COC(=O)c1cc([N+](=O)[O-])ccc1N1CCOCC1	i	12.1%	11.2µM*	i
CN1C(=O)c2ccccc2Sc2ccc(C(=O)O)cc21	i	4.5%	5.9%	i
Cc1ccc2c(C)c(C(=O)N3CCN(c4cnccn4)CC3)oc2c1C	i	26.9%	12.6µM*	x
CCn1c(C(=O)N2CCc3ccccc3C2)cc2oc3ccccc3c21	i	6.1%	u	i
CC(=O)c1ccccc1OC(=O)c1ccc([N+](=O)[O-])o1	i	u	10µM*	i
ClCc1cc2ccccc2nc1Cl	i	-15.7%	16.9%	i
